The nature of this assay: NCI Yeast Anticancer Drug Screen. Data for the sgs1 strain (AID 173).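 Note: 0% = growth of vehicle-only control cultures.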 Conditions: S. cerevisiae sgs1 mutant, hits give high values. How it is done: Growth inhibition of yeast strains with defined genetic alterations is measured as a screen for potential anti-cancer activity. Selected strains with alterations in DNA damage repair or cell cycle control were exposed to compounds and growth inhibition was measured relative to vehicle treated controls. The strain used in this assay is sgs1

About 79,000 compounds went through this panel and 15% of them were active in at least one assay; those are over-represented in the sample as a whole. A number with no mark means an inactive call. Activity calls are given as the source filed them. Cut-off read from the data, not from the text of the source: active = growth inhibition above about 70%; inactive = the rest.

As for `C[C@]12CCc3nonc3C1CC[C@@H]1C2CC[C@]2(C)C(=O)CCC12` (stereo not given in full), the growth inhibition is 13% (at 1.2 µM); 21% (at 3.7 µM); 31% (at 11.0 µM); 50% (at 33.0 µM); 78% (active) (at 100.0 µM).

Take `O=[N+]([O-])c1ccc(N2CCC(CCCC3CCN(c4ccc([N+](=O)[O-])cc4[N+](=O)[O-])CC3)CC2)c([N+](=O)[O-])c1`: the growth inhibition reads like this: (at 1.2 µM) -24%; (at 3.7 µM) -17%; (at 11.0 µM) -15%; (at 33.0 µM) 21%; (at 100.0 µM) 52%.

Regarding `CC1=C[C@H]2O[C@@H]3C[C@H]4OC(=O)/C=C\C=C\C(C(C)O)OCC(O)C(C)CC(=O)OC[C@@]2(C[C@@H]1O)[C@]4(C)[C@@]31CO1` (stereo not given in full), the growth inhibition is -42% (at 1.2 µM); -17% (at 3.7 µM); 82% (active) (at 11.0 µM); 94% (active) (at 33.0 µM); 96% (active) (at 100.0 µM).

As to `C/C(=N\N=C(N)N)C(CN1CCOCC1)C(c1ccccc1)c1c(O)c2ccccc2oc1=O` (stereo not given), the growth inhibition is -1% (at 1.2 µM); -3% (at 3.7 µM); 0% (at 11.0 µM); 42% (at 33.0 µM); 97% (active) (at 100.0 µM).

With `CN(C)CCSC1=Nc2ccc(Cl)cc2C(c2ccccc2Cl)=NC1`, the growth inhibition was -2% (at 1.2 µM); -1% (at 3.7 µM); 0% (at 11.0 µM); 16% (at 33.0 µM); 70% (active) (at 100.0 µM).

For `CC1(C)N=C(N)N=C(N)N1c1cccc(N)c1.[Sn]`, the growth inhibition (at 1.2 µM) was 14%; the growth inhibition (at 3.7 µM) was 20%; the growth inhibition (at 11.0 µM) is 19%; the growth inhibition (at 33.0 µM) is 26%; the growth inhibition (at 100.0 µM) is 52%.

Turning to `COC(=O)C1c2cc3c(c(O)c2C(O)CC1(C)O)C(=O)c1c(O)cc2c(c1C3=O)OC1OC2(C)C(O)C(N(C)C)C1O` (stereo not given), the growth inhibition (at 1.2 µM) was -1%; the growth inhibition (at 3.7 µM) is 9%; the growth inhibition (at 11.0 µM) was 40%; the growth inhibition (at 33.0 µM) is 71% (active); the growth inhibition (at 100.0 µM) was 87% (active).

For `BrCC[N+]12CC[N+](CCBr)(CC1)C2`, the growth inhibition is, setting by setting: (at 1.2 µM) -17%; (at 3.7 µM) 15%; (at 11.0 µM) 5%; (at 33.0 µM) 77% (active); (at 100.0 µM) 89% (active).

For the origin of these results see PubChem BioAssay (NCI).
